PubChem BioAssay (NCI)
This is part of a sample that, as a whole, favours compounds with a hit. Of some 79,000 tested, about 15% had one in any assay. The source made the active and inactive calls. Rule as the data show it: active = growth inhibition above about 70%; inactive = the rest.

How the values were obtained:
[1] = NCI Yeast Anticancer Drug Screen. Data for the wt1 strain (AID 149);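 also: 0% = growth of vehicle-treated wt1 cultures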; details: S. cerevisiae wt1 strain (SPY 50644) growth inhibition, hits give high values
Method in brief: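 Measured: growth of wt1 yeast under compound versus vehicle treatment, reported as inhibition.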

[2] = NCI Yeast Anticancer Drug Screen. Data for the mgt1 strain (AID 153); details: S. cerevisiae mgt1 mutant growth inhibition, hits give high values
Method in brief: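 Growth inhibition relative to vehicle controls was scored for the mgt1 yeast strain after compound exposure.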

[3] = NCI Yeast Anticancer Drug Screen. Data for the rad50 strain (AID 155);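 also: 0% = growth of vehicle-only cultures of the same strain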; details: S. cerevisiae rad50 strain growth inhibition, hits give high values
Method in brief: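 Growth of the mutant yeast was measured after compound exposure and referenced to vehicle-treated cultures.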

[4] = NCI Yeast Anticancer Drug Screen. Data for the mec2-1 strain (AID 157); details: S. cerevisiae mec2-1 strain, hits give high values
Method in brief: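 Growth inhibition is read against vehicle-treated controls after compound exposure of the mec2-1 yeast strain, which is defective in DNA damage repair or cell cycle control.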

[5] = NCI Yeast Anticancer Drug Screen. Data for the rad14 strain (AID 159);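 also: 0% = growth of vehicle-treated control cultures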; details: S. cerevisiae rad14 strain growth inhibition, hits give high values
Method in brief: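 Here, inhibition of yeast growth was measured after compound exposure, using a strain with a genetic defect in DNA damage repair and vehicle-treated cultures as the reference.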

[6] = NCI Yeast Anticancer Drug Screen. Data for the sgs1 mgt1 strain (AID 161);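 also: 0% = growth of cultures given vehicle only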; details: S. cerevisiae sgs1 mgt1 strain, hits give high values
Method in brief: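 This yeast growth screen uses a strain with defined DNA-repair lesions; compound-treated growth is compared with vehicle-treated growth.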

[7] = NCI Yeast Anticancer Drug Screen. Data for the CLN2oe strain (AID 163);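 also: 0% = growth of vehicle-only control cultures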; details: S. cerevisiae CLN2oe strain, hits give high values
Method in brief: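 Compound-treated yeast; growth vs vehicle ctrl = % inhibition. Genetically altered strain (cell-cycle control).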

[8] = NCI Yeast Anticancer Drug Screen. Data for the cln2 rad14 strain (AID 165);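 also: 0% = growth equal to vehicle treated cultures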; details: S. cerevisiae cln2 rad14 strain, hits give high values
Method in brief: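 Growth inhibition, relative to vehicle-treated controls, is the read-out. The test organism is a yeast strain with defined genetic alterations, cln2 rad14.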

[9] = NCI Yeast Anticancer Drug Screen. Data for the bub3 strain (AID 167); details: S. cerevisiae bub3 mutant strain, hits give high values
Method in brief: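 Whole-cell yeast assay. The mutant strain was incubated with compounds, and growth inhibition was determined by comparison with vehicle-treated cells.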

[10] = NCI Yeast Anticancer Drug Screen. Data for the mlh1 strain (AID 171);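 also: 0% = growth of vehicle-treated control cultures of the same strain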; details: S. cerevisiae mlh1 strain growth inhibition, hits give high values
Method in brief: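 Compounds are applied to a genetically altered yeast strain, and its growth is compared with that of vehicle-treated cultures to give percent inhibition.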

[11] = NCI Yeast Anticancer Drug Screen. Data for the sgs1 strain (AID 173);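 also: 0% = growth of vehicle-only control cultures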; details: S. cerevisiae sgs1 mutant, hits give high values
Method in brief: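 Compounds applied to genetically altered yeast; growth compared with vehicle-treated cultures to give % inhibition.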

[12] = NCI Yeast Anticancer Drug Screen. Data for the mlh1 rad18 strain (AID 175); details: S. cerevisiae mlh1 rad18 strain growth inhibition, hits give high values
Method in brief: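 Cells of a genetically altered yeast strain, deficient in DNA damage repair, were treated with compound. Their growth was then compared with that of vehicle-treated cultures to give inhibition.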

[13] = at 5.0 µM (retest, dose inferred, filed as 0.5)
[14] = at 50.0 µM (retest, dose inferred, filed as 5.0)

Measured: growth inhibition

Cc1cccc[c]1[Sn]([Cl])([S]/C(C#N)=N/N=C/c1ccc(N(C)C)cc1)[c]1ccccc1C
active: [2]; at 100.0 µM 91% | [3]; [14] 89% | [3]; at 50.0 µM 97.4% | [3]; at 100.0 µM 94% | [4]; [14] 90% | [4]; at 50.0 µM 98.2% | [4]; at 100.0 µM 93% | [5]; at 100.0 µM 93% | [6]; [14] 92% | [6]; at 50.0 µM 98.3% | [7]; at 100.0 µM 94% | [8]; [14] 89% | [8]; at 50.0 µM 97.1% | [9]; [14] 92% | [9]; at 50.0 µM 97.2% | [9]; at 100.0 µM 89% | [10]; at 100.0 µM 90% | [11]; at 100.0 µM 94% | [12]; [14] 86% | [12]; at 50.0 µM 98.4%
inactive: [1]; at 1.2 µM -4% | [1]; at 3.7 µM -3% | [1]; at 11.0 µM -8% | [1]; at 33.0 µM 35% | [1]; at 100.0 µM 48% | [2]; at 1.2 µM -3% | [2]; at 3.7 µM -6% | [2]; at 11.0 µM -8% | [2]; at 33.0 µM 37% | [3]; at 1.2 µM -3% | [3]; at 3.7 µM -1% | [3]; [13] 40% | [3]; at 11.0 µM 12% | [3]; at 33.0 µM 67% | [4]; at 1.2 µM 2% | [4]; at 3.7 µM -1% | [4]; [13] 9% | [4]; at 11.0 µM 8% | [4]; at 33.0 µM 51% | [5]; at 1.2 µM -1% | [5]; at 3.7 µM 3% | [5]; at 11.0 µM 11% | [5]; at 33.0 µM 58% | [6]; [13] 37% | [7]; at 1.2 µM 0% | [7]; at 3.7 µM 0% | [7]; at 11.0 µM 2% | [7]; at 33.0 µM 53% | [8]; [13] 25% | [9]; at 1.2 µM -8% | [9]; at 3.7 µM -6% | [9]; [13] 34% | [9]; at 11.0 µM 0% | [9]; at 33.0 µM 46% | [10]; at 1.2 µM 3% | [10]; at 3.7 µM -5% | [10]; at 11.0 µM -4% | [10]; at 33.0 µM 35% | [11]; at 1.2 µM -1% | [11]; at 3.7 µM -3% | [11]; at 11.0 µM -1% | [11]; at 33.0 µM 66% | [12]; [13] 47%
